Data on five compounds can be found in PubChem BioAssay.

Assay [1] in a line: small molecules captured by biotinylated probe aFSTL3 – biochemical, small-molecule microarray, fluorescence 635/667, stem cell growth factor project, primary screen (AID 1064).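 Further: measures binding of the biotinylated anti-FSTL3 antibody to printed compounds.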 The settings on record: higher = more signal.
The nature of assay [2]: binders from COS7 lysate, DM2A8 probe, primary screen, torsin A project, cell lysate, small-molecule microarray, fluorescence 635/667 (AID 1065). The note with it: higher = more signal, COS7 lysate expressing mutant human TOR1A.
The nature of assay [3]: small molecules captured by biotinylated probe aFGF2 – biochemical, small-molecule microarray, fluorescence 635/667, stem cell growth factor project, primary screen (AID 1067).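 Further: measures binding of biotinylated aFGF2 protein to printed compounds on slides; z-score merges feature fluorescence and signal-to-noise across triplicate slides.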 The note with it: higher = more signal.
A short description of assay [4]: small molecules captured by biotinylated probe aFGF10 – biochemical, small-molecule microarray, fluorescence 635/667, stem cell growth factor project, primary screen (AID 1071).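 Further: score merges 667 nm spot intensity and signal to noise from triplicate slides.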 The settings on record: higher = more signal.
The target in assay [5] is Neurogenic locus notch homolog protein 2 (Homo sapiens) (UniProt Q04721). Briefly: small molecules binding Notch2 protein – biochemical, small-molecule microarray, 635 nm fluorescence, stem cell growth factors, primary screen (AID 1073). The note with it: higher = more signal.
Neurogenic locus notch homolog protein 2 (Homo sapiens), sequence (Q04721 whole entry, looked up, canonical isoform): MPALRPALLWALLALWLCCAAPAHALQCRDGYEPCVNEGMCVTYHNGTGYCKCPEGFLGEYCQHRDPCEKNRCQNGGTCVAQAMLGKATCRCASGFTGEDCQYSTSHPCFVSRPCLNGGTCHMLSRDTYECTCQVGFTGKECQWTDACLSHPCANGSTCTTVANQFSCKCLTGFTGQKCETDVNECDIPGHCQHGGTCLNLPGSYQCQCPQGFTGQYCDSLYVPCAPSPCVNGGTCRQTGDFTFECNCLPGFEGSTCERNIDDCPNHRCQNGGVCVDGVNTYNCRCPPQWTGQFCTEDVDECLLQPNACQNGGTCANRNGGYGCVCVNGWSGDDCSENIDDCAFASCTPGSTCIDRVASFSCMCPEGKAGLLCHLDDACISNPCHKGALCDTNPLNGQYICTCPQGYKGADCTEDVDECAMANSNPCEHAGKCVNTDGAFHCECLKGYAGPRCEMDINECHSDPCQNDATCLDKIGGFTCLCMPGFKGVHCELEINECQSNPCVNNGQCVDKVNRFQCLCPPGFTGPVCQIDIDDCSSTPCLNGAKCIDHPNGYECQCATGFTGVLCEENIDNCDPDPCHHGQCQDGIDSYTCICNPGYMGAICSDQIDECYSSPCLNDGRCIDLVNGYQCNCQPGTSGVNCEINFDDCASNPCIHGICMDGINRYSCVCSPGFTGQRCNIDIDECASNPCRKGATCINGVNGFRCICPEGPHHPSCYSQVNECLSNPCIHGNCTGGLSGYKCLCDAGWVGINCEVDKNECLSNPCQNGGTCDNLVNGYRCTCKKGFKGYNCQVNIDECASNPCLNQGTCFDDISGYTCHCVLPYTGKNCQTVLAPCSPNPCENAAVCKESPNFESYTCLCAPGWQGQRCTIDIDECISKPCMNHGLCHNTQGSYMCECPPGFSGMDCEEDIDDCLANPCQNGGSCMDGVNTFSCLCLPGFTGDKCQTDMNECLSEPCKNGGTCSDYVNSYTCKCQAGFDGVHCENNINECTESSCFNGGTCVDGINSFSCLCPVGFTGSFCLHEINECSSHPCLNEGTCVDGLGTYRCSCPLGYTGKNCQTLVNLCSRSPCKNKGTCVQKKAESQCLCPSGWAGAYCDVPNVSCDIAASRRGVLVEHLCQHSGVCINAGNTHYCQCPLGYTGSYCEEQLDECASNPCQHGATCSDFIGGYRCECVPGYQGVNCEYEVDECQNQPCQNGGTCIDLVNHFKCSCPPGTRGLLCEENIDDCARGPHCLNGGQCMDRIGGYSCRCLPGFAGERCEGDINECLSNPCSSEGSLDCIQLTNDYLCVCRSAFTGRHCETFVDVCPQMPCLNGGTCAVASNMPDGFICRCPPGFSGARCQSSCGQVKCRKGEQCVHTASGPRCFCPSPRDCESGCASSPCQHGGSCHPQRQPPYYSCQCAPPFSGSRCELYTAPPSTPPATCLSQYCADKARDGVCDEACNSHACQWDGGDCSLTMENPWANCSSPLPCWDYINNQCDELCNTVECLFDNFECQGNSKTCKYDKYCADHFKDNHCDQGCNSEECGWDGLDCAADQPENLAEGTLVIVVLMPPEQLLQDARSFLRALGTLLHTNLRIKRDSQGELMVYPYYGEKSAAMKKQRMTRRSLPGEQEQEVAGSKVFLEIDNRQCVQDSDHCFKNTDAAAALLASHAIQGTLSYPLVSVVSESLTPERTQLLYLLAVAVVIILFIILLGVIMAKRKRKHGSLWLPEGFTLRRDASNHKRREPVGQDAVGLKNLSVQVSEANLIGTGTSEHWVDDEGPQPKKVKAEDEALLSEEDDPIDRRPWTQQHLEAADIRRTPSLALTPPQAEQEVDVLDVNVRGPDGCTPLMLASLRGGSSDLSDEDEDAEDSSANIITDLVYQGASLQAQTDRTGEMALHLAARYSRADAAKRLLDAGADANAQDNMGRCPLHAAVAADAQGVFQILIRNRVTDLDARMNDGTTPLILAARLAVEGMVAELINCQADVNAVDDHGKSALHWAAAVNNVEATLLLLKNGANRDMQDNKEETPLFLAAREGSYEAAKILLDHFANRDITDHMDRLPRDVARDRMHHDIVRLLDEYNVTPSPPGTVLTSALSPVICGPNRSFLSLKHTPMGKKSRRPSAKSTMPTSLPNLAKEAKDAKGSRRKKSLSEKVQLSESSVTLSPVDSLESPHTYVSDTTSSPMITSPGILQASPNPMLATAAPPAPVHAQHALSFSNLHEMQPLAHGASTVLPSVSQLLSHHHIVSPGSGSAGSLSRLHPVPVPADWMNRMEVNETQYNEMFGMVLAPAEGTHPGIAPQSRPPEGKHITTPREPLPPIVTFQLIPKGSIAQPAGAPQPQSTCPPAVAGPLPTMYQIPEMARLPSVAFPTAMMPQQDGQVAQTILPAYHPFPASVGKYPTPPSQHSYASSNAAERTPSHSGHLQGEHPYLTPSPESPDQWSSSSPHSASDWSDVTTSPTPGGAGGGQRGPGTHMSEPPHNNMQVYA
For assay [6], the target named is Pro-neuregulin-1, membrane-bound isoform (Homo sapiens) (UniProt Q02297). Briefly: small molecules binding neuregulin-1 protein – biochemical, small-molecule microarray, fluorescence 635/667, psychiatric disease protein project, primary screen (AID 1075).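 Further: score combines 667 nm spot fluorescence with signal to noise.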 The note with it: NRG1 binding, 635 nm fluorescence, higher = more signal.
Assay [7] deals with Neuregulin-1 EGF-like domain. Briefly: small molecules binding NRG1 EGF domain – biochemical, small-molecule microarray, 635 nm fluorescence, primary screen (AID 1081).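 Further: binding of the protein to compounds printed on small-molecule microarray slides.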 The settings on record: higher = more signal.
A short description of assay [8]: FRG1 expression reporter modulators in myotubes – cell-based, C2C12 myotubes, firefly/Renilla luciferase, luminescence, FRG1 inhibition for FSHD, primary screen (AID 1084). The settings on record: FRG1 promoter luciferase, higher = more signal, called active from +8 up or from −8 down.
Assay [9] is described as follows: small molecules captured by biotinylated probe aFST – biochemical, small-molecule microarray, fluorescence 635/667, stem cell growth factor project, primary screen (AID 1086).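 Further: score merges 667 nm fluorescence with signal-to-noise of each printed compound spot.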 The settings on record: higher = more signal.
Assay [10] can be described thus: binders of probe aHhip on microarray, primary screen, stem cell growth factor project, biochemical, small-molecule microarray, fluorescence 635/667 (AID 1087).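 Further: score merges spot fluorescence at 667nm with spot signal to noise ratio.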 The note with it: higher = more signal.
For assay [11], the system named is PRMT1 (protein arginine N-methyltransferase 1). Briefly: small molecules binding arginine methyltransferase PRMT1 – biochemical, small-molecule microarray, 635 nm fluorescence, primary screen (AID 1088).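 Further: binding of Prmt1 protein to compounds spotted on small-molecule microarray slides.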 The settings on record: higher = more signal.
The nature of assay [12]: growth effects on S. cerevisiae YJM789 – YJM789 clinical isolate, OD600, 24 h, basal, primary screen (AID 1089).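 Further: growth of clinical yeast isolate S. cerevisiae YJM 789 seeded 1000 cells per well; test concentration not given here.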 The settings on record: higher = more signal, called active from +8 up or from −8 down.
A short description of assay [13]: S. pombe growth modifiers, basal conditions – strain 972, OD600, 24 h, no modulator, primary screen (AID 1090).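 Further: basal condition with compound alone and no growth modifier present; test concentration not given here.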 The note with it: S. pombe 972 growth, higher = more signal, called active from +8 up or from −8 down.
A short description of assay [14]: budding yeast growth modifiers under rapamycin – strain BY4716, OD600, 96 h, primary screen (AID 1091). Further: test concentration not given here. The note with it: S. cerevisiae BY4716 + rapamycin, higher = more signal, called active from +8 up or from −8 down.
Assay [15] deals with Torsin-1A-interacting protein 2 (Homo sapiens) (UniProt Q8NFQ8). Briefly: small molecules binding lysate-expressed LULL1 – cell lysate, human LULL1 lysate, 635/667 nm fluorescence, primary screen (AID 1092).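 Further: probe is lysate of COS7 cells overexpressing human LULL1; score merges per-feature 667 nm fluorescence with signal-to-noise.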 The note with it: small-molecule microarray, hLULL1 lysate binding, 635 nm fluorescence; higher = more signal.
Assay [16] is described as follows: optical density change of DRC41 E. coli – strain DRC41, OD650, 24 h, E. coli filamentation project, primary screen (AID 1093).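 Further: MC1000 strain lacking acrAB efflux and sulA so SOS filamentation is blocked; test concentration not given here.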 The note with it: E. coli DRC41 growth, higher = more signal, called active from +8 up or from −8 down.
Assay [17] in a line: probe aLefty2 binding to arrayed compounds – biochemical, biotinylated probe, 635/667 nm fluorescence, primary screen (AID 1094).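 Further: score merges spot fluorescence near 667 nm with spot signal-to-noise ratio.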 The settings on record: small-molecule microarray, higher = more signal.
The test system of assay [18] is Noggin (protein binding on small-molecule microarray). Briefly: small molecules binding Noggin protein – biochemical, 635/667 nm fluorescence, primary screen (AID 1095).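 Further: score merges 667 nm feature fluorescence with signal to noise over triplicate slides.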 The settings on record: 635 nm fluorescence, higher = more signal.
The target in assay [19] is Neurogenic locus notch homolog protein 3 (Homo sapiens) (UniProt Q9UM47). Briefly: small molecules binding NOTCH3 protein – biochemical, 635/667 nm fluorescence, primary screen (AID 1096). The note with it: small-molecule microarray, 635 nm fluorescence, higher = more signal.
Neurogenic locus notch homolog protein 3 (Homo sapiens), sequence (Q9UM47 whole entry, looked up): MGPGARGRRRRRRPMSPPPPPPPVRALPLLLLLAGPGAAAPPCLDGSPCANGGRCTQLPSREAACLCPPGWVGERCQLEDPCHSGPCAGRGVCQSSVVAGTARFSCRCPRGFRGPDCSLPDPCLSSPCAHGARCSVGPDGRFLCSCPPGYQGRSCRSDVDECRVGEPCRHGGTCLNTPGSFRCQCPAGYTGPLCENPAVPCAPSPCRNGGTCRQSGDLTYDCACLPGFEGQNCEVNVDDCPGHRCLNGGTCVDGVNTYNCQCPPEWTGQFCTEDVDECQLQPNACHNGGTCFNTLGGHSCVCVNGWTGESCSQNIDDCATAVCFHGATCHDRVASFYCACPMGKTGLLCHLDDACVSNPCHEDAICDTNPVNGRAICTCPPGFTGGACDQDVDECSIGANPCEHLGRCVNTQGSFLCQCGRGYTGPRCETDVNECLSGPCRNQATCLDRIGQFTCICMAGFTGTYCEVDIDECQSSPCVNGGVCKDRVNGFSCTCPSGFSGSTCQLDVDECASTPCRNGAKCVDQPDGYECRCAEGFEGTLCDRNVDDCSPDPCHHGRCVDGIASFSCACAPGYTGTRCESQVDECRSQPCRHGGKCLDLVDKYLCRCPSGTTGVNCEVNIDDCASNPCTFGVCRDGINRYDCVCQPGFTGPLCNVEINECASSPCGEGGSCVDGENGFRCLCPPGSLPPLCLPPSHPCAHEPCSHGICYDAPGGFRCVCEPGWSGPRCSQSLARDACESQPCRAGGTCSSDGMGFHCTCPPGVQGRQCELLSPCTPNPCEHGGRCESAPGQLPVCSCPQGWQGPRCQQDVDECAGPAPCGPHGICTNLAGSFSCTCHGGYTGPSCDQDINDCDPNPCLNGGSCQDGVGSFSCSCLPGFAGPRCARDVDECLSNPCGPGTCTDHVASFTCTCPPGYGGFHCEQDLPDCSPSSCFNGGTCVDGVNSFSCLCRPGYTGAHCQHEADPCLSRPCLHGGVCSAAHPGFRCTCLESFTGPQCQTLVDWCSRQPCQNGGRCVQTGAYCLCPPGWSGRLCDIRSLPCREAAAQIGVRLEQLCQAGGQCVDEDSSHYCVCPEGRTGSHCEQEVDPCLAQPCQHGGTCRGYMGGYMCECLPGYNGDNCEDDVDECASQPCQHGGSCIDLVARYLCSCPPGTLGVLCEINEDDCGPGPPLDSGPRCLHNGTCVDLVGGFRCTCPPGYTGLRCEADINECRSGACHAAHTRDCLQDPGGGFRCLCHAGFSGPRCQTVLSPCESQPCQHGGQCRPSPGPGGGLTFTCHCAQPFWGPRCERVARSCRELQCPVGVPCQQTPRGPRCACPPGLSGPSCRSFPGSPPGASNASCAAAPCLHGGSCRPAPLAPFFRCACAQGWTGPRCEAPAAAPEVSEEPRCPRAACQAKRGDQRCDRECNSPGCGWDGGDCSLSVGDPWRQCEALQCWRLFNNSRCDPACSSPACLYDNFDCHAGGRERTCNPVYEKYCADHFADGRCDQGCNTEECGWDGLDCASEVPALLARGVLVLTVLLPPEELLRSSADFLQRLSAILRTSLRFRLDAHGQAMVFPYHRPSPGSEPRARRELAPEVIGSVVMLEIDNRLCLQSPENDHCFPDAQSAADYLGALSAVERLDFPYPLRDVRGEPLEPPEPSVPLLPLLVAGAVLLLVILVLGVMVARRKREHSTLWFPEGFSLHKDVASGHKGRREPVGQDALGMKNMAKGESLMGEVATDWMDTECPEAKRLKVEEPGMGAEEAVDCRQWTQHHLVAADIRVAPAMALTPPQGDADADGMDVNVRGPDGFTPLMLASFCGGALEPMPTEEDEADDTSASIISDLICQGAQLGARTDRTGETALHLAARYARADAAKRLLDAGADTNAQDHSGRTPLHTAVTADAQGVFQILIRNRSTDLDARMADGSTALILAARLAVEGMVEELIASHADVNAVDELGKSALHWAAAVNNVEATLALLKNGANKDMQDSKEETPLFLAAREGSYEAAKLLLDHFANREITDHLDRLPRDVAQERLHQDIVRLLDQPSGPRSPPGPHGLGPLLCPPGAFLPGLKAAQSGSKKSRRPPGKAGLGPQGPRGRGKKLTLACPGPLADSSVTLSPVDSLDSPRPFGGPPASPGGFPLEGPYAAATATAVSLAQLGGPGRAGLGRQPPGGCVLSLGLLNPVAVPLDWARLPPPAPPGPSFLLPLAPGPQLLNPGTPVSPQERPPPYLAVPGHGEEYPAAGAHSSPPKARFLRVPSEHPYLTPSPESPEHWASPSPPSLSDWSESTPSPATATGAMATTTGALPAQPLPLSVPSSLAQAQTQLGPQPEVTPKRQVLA
Assay [20] can be described thus: probe aEGFR binding to arrayed compounds – biochemical, biotinylated probe, 635/667 nm fluorescence, primary screen (AID 1097).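 Further: probe is a biotinylated anti-EGFR antibody binding compounds printed on slides; score combines fluorescence near 667 nm and signal to noise of each spot.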 The settings on record: small-molecule microarray, higher = more signal.

Activity calls are given as the source filed them.

On to `COc1cc2c(cc1OC)CN(C(=O)[C@@H]1[C@H]3C(=O)O[C@H](c4ccccc4)[C@H](c4ccccc4)N3[C@H](c3ccc(OCCO)cc3)[C@@]13C(=O)Nc1ccccc13)CC2`, for which the composite z-score is -0.164 in assay [1]; 0.562 in assay [2]; 0.0373 in assay [3]; 1.01 in assay [4]; 1.16 in assay [5]; 1.42 in assay [6]. For the same compound, the composite z-score in assay [7] was 1.23; in assay [9] it was 0.29; in assay [10] it was 0.0139; in assay [11] it was 1.54; in assay [15], 3; in [17], -0.126. Moreover, the composite z-score in assay [18] turned out to be 1.32; in assay [19], 1.15; in [20] it was 0.134. Besides, the z-score in assay [8] was 2.03 (inactive); in assay [12], 3.17 (inactive); in assay [13] it was 1.16 (inactive); in [14], 5.44 (inactive); in assay [16], 0.761 (inactive).

On to `C=C[C@@H](COC(C)=O)N(C(=O)OC(C)(C)C)S(=O)(=O)c1ccc(Br)cc1`, for which the composite z-score in [1] is 0.0095; in assay [2] it was 1.66; in assay [3], -0.0005; in [4], 0.358; in [5], 0.401; in assay [6], 0.33. Besides, the composite z-score is 1.01 in [7]; 0.157 in assay [9]; 0.157 in assay [10]; 0.832 in [11]; 0.519 in assay [15]; 0.132 in assay [17]. For the same compound, the composite z-score in assay [18] was found to be 0.841; in assay [19], 0.782; in assay [20] it was 0.0709. Further, the z-score in assay [8] was -3.97 (inactive); in assay [12], -0.152 (inactive); in [13] it was -1.54 (inactive); in [14], -0.666 (inactive); in assay [16], 0.411 (inactive).

`O=C1NC(=O)C2C1C=CC(C(O)c1ccco1)N2Nc1ccccn1` (stereo not given): the composite z-score in assay [1] was -0.156; in assay [2] it was -0.156; in assay [3], -0.0907; in [4] it was -0.0923; in [5] it was 0.076; in assay [6], -0.0825. Further, the composite z-score was 1.08 in assay [7]; 0.055 in [9]; 0.154 in [10]; 0.184 in assay [11]; 0.147 in assay [15]; -0.121 in assay [17]. The composite z-score is -0.119 in assay [18], -0.509 in assay [19] and -0.0259 in [20]. The z-score in [8] is 1.41 (inactive); in [12] it was 0.493 (inactive); in [13], 0.652 (inactive); in assay [14], 0.637 (inactive); in assay [16] it was -0.87 (inactive).

For `COCCOC(=O)N1C(=O)[C@@]2(c3cc(C#CC4=CCCCC4)ccc31)[C@H](c1ccccc1OCCO)N1[C@H](c3ccccc3)[C@H](c3ccccc3)OC(=O)[C@H]1[C@@H]2C(=O)N1CCCCCCC1`, the composite z-score in [1] is 0.493; in assay [2] it was 0.107; in [3], 0.0829; in [4], 0.61; in assay [5], 1.1; in assay [6], 0.382. Also, the composite z-score in [7] was 1.29; in assay [9] it was 0.497; in assay [10], -0.972; in assay [11], 1.57; in assay [15], 2.9; in assay [17], -0.573. Also, the composite z-score in [18] was determined as 0.766; in assay [19] it was 1.05; in [20], 0.0961. The z-score is -0.639 (inactive) in assay [8]; 1.31 (inactive) in [12]; 1.59 (inactive) in assay [13]; 3.07 (inactive) in assay [14]; 0.0735 (inactive) in assay [16].

As for `COC(=O)[C@@]1(Cc2ccc(OC)cc2)[C@@H]2C(=CC(=O)[C@H]2CC(=O)C(=O)N(C)C)CN1C(=O)c1ccccc1`, the composite z-score in [1] was 0.928; in [2], -0.262; in [3] it was 0.0921; in [4], 0.582; in assay [5], 1.77; in assay [6], 1.39. In addition, the composite z-score in assay [7] came out at 1.18; in [9] it was 1.97; in [10], 0.177; in assay [11] it was 0.464; in assay [15], 3.54; in [17], 0.413. Further, the composite z-score in assay [18] was -0.343; in [19], 1.03; in assay [20] it was 0.0364. The z-score in assay [8] was 1.46 (inactive); in assay [12], 0.244 (inactive); in assay [13], 0.693 (inactive); in [14], 2.88 (inactive); in assay [16] it was -1.08 (inactive).
